The campaign covered roughly 52,000 compounds. About 1,700 (3.3%) were called active. No stated cut-off is given here; in the data, active means survival mostly below about 52% (no sharp cut-off); inactive means mostly above about 56%. The full list was thinned out, with actives kept by preference.
The compounds below were run on Wild type (assay: S. aureus survival, RN4220 and DeltatarO strains – OD600, teichoic acid synthesis inhibitors, primary screen (AID 463173)). Settings: S. aureus RN4220 wild type/DeltatarO growth, OD600, 18 h, hits give low values, screened at 18.75 µg/mL (by protocol).

Structure (SMILES)	survival
CCN1CCN(CCCNC(=O)Cn2c(-c3cccs3)cc3cc(F)ccc32)CC1	126% (inactive)
CCc1cccc(-n2c(C)nc3c(cnn3-c3ccc(C)c(C)c3)c2=O)c1	2% (active)
Cc1ccc(Cl)cc1NC(=O)c1cc(-c2ccc3c(c2)OCCO3)on1	67% (inactive)
CCN(c1ccccc1)S(=O)(=O)c1ccc(NC(=O)c2nc(SC)ncc2Cl)cc1	88% (inactive)
CCN(CC)C(=O)Cn1c(=O)cc(C)c2c(C)nn(-c3cccc(Cl)c3C)c21	85% (inactive)
CCOC(=O)C1CCN(c2nc(-c3ccc(Br)cc3)nc3ccccc23)CC1	75% (inactive)
Cc1nc2nc(NCc3ccc(Cl)cc3)[nH]n2c(=O)c1Cc1ccccc1	61% (inactive)
CCc1cc(=O)[nH]c(SCc2nc(-c3ccc(C(F)(F)F)cc3)no2)n1	0% (active)
CCOc1ccccc1CN1CCc2nc(N3CCN(c4ccccc4F)CC3)ncc2C1	-6% (active)
CCOc1ccc(C(=O)N2CCCCC2CCN2CCOCC2)cc1 (configuration not stated)	88% (inactive)
CCOC(=O)C1CCCN(C(=O)c2nn(-c3ccc(OC)cc3)c(=O)c3c2c2ccccc2n3C)C1 (configuration not stated)	125% (inactive)
O=C(NCCO)c1ccc2[nH]c3c(c2c1)CCCC3	102% (inactive)
CCOC(=O)c1ccccc1NC(=O)CCc1nc(-c2ccc(C)cc2)no1	27% (inactive)
COc1ccc2oc(=O)c(-c3csc(-c4ccc(Br)cc4)n3)cc2c1	80% (inactive)
Cc1ccc(Cn2nnc3sc4c(c3c2=O)CCC(C)C4)cc1 (configuration not stated)	60% (inactive)
Cc1nn(Cc2ccccc2)c(C)c1NC(=O)c1cc(C(C)C)on1	77% (inactive)
COc1ccc(-c2nc(CSCC(=O)N3CCN(c4cc(Cl)ccc4C)CC3)c(C)o2)cc1	-1% (active)
Cc1ccc2nc(CSc3nnc(NC(=O)C(C)C)s3)cc(=O)n2c1	-3% (active)
Cc1ccc(CNC(=O)CN2C(=O)COc3ccc(S(=O)(=O)Nc4ccccc4)cc32)cc1	-6% (active)
Cn1c(=O)n(C)c2cc(N3CCOCC3)c(NC(=O)c3ccc(C(C)(C)C)cc3)cc21	75% (inactive)
CCOc1ccc(CNC(=O)CCn2nc(C)c3c(C)n(-c4ccccc4)nc3c2=O)cc1	129% (inactive)
Cc1ccccc1CNC(=O)c1cc2cc(S(=O)(=O)N3CCCCC3)ccc2n1C	66% (inactive)
O=C1CC(c2nc3ccccc3n2CCC2CCCCC2)CN1c1ccccc1Cl (configuration not stated)	32% (active)

Structure (SMILES)	survival
Nc1ncnc2sc3c(c12)CCCC3	109% (inactive)
COC(=O)c1c(NC(=O)CS(=O)(=O)c2ccc(C)cc2)sc2c1CCCCC2	67% (inactive)
CN(Cc1ccccc1)C(=O)COc1ccc(S(=O)(=O)N2CCCC2)cc1	121% (inactive)
CCN(C(=O)CSc1nc2ccccc2nc1Cc1ccc(F)cc1)c1cccc(C)c1	88% (inactive)
COc1ccc(-c2cc(C(F)(F)F)nc(SCC(=O)NCCc3ccc(OC)c(OC)c3)n2)cc1	70% (inactive)
CC(C)(C)c1ccc(-c2nnc(-c3ccccc3NC(=O)c3ccc(F)cc3F)o2)cc1	144% (inactive)
CC(C(=O)N1CCCCC1)N1CCC(N2CCCCC2)CC1 (configuration not stated)	93% (inactive)
Cc1ccc2oc(-c3cc(NC(=O)c4ccco4)ccc3Cl)nc2c1	1% (active)
COc1cn(CC(=O)Nc2ccc(F)cc2)c(CN2CCCCC2)cc1=O	72% (inactive)
O=C(CSc1nc(-c2ccccc2F)nc2cc(=O)[nH]n12)Nc1cccc(C(F)(F)F)c1	69% (inactive)
COc1cccc(CN2C(=O)c3ccccc3Sc3ccc(C(=O)OCc4ccco4)cc32)c1	72% (inactive)
CCC(C)NC(=O)CCC(=O)N1Cc2ccccc2Oc2ncccc21 (configuration not stated)	121% (inactive)
CC(C)(C)OC(=O)N1CCC(c2c(C(=O)NCc3ccco3)cnn2-c2ccccc2)CC1	75% (inactive)
NCc1ccc2[nH]c(=O)[nH]c2c1	104% (inactive)
CCN1CCN(c2c(S(=O)(=O)c3ccc(OC)cc3)cnc3cc(OC)c(OC)cc23)CC1	77% (inactive)
CCOc1ccc(CCNC(=O)C2COc3ccccc3C2)cc1OCC (configuration not stated)	-2% (active)
COc1ccccc1N1CCN(c2nc3ccc(C)cc3n3nnnc23)CC1	133% (inactive)
CCc1cccc(NC(=O)c2cc3c(s2)-c2ccccc2OC3)c1	86% (inactive)
CC(C)Oc1ccc(CNC(=O)c2sc3ncccc3c2-n2cccc2)cc1	64% (inactive)
CC(C)CC(=O)Nc1c(C(=O)N2CCN(c3ccccc3)CC2)oc2ccccc12	96% (inactive)
Cc1ccc(C(c2sc3nc(-c4ccco4)nn3c2O)N2CCN(Cc3ccccc3)CC2)cc1 (configuration not stated)	121% (inactive)
COC(=O)c1c(NC(=O)CCCOc2ccc(C)cc2)sc2c1C(C(=O)OC)CC2 (configuration not stated)	1% (active)
CC1CCN(S(=O)(=O)c2ccc3c(c2)oc(=O)n3CC(=O)N2CCCCC2)CC1	76% (inactive)

Structure (SMILES)	survival
Cc1oc2ccc(O)c(CN(C)Cc3ccccc3)c2c1C(=O)Nc1ccccc1	105% (inactive)
CCOc1ccccc1NC(=O)CCn1nc(C)c(S(=O)(=O)N2CCCCC2)c1C	76% (inactive)
O=c1[nH]c(SCc2cccc(Cl)c2)nc2c1CCC2	91% (inactive)
CN1C=CC=C/C1=C1\SC(=S)N(C2CCCCC2)C1=O	120% (inactive)
O=C(CSc1nnc(NC(=O)C2CC2)s1)Nc1ccccc1F	108% (inactive)
Cn1cc(S(=O)(=O)c2cccc(Cl)c2)c(=O)c2cc(F)c(N3CCN(c4ccc(F)cc4)CC3)cc21	81% (inactive)
CCN(C(=O)CSc1nc2ccccc2n1CC(=O)Nc1ccccc1C)c1ccccc1	-6% (active)
COc1ccc(C2=C(C)C(=O)N(Cc3ccc(C(=O)NCc4ccccc4C)cc3)S2(=O)=O)cc1	66% (inactive)
Cc1sc(-n2cccc2)c(C(C)NC(=O)Nc2cccc(C(F)(F)F)c2)c1C (configuration not stated)	6% (active)
N#Cc1ccccc1Cn1c(SCC(=O)NCc2ccccc2)nc2ccccc21	75% (inactive)
O=C(Nc1nnc(S(=O)(=O)N2CCc3ccccc32)s1)c1ccccc1	19% (inactive)
CCOC(=O)c1c(NC(=O)c2ccc(OCC)c(Br)c2)sc2c1CCCC2	67% (inactive)
Cc1ccc(N2C(=O)CSC23C(=O)N(CC(=O)Nc2ccc(C(C)C)cc2)c2ccccc23)cc1C (configuration not stated)	80% (inactive)
COc1cccc(C(=O)N2c3cc(C)ccc3C(C)(c3ccccc3)CC2(C)C)c1 (configuration not stated)	1% (active)
COc1cccc(Cn2c(SCC(=O)N(C)c3ccccc3)nc3ccccc32)c1	-6% (active)
Cc1ccc(Nc2ccc(N3CCN(C(=O)c4ccc([N+](=O)[O-])cc4Cl)CC3)nn2)cc1	129% (inactive)
CCOC(=O)c1ccccc1NC(=O)CCOc1ccccc1	6% (active)
Fc1ccc(-n2ncc3c(N4CCCCCC4)ncnc32)cc1	82% (inactive)
Cc1ccc(C)c(Nc2nc3nonc3nc2Nc2cccc(C)c2C)c1	4% (active)
COc1cc2c(=O)c(C(=O)c3ccc(C)c(C)c3)cn(Cc3ccccc3F)c2cc1OC	127% (inactive)
Cc1ccc2nc(SCc3nc(-c4ccc(Cl)cc4)no3)[nH]c2c1	-4% (active)
Cc1nc(N2CCOCC2)c2c(C(=O)N3CCN(c4cccc(C(F)(F)F)c4)CC3)c(C)oc2n1	79% (inactive)
Cc1c(C(=O)Nc2ccc(F)c(Cl)c2)oc2ccc(S(=O)(=O)N(C)C3CCCCC3)cc12	99% (inactive)

Structure (SMILES)	survival
Cc1cc(Cl)ccc1NS(=O)(=O)c1c(C(=O)N2CCCCCC2)c(C)n(C)c1C	77% (inactive)
COc1ccccc1NC(=O)Cn1nnc(C(=O)Nc2ccccc2Br)c1N	85% (inactive)
Clc1ccc(N2CCN(c3ncnc4c3nc3n4CCCC3)CC2)cc1	73% (inactive)
CCOC(=O)c1c(NC(=O)c2cc3nc(-c4ccccc4)cc(C(F)(F)F)n3n2)sc2c1CCC(C)C2 (configuration not stated)	65% (inactive)
Cc1ccc(Nc2c(-c3ccc(C)s3)nc3ncccn23)cc1	43% (inactive)
COc1ccc(OC)c(NC(=O)N2CCC(CN3CCCCC3)CC2)c1	70% (inactive)
CCOc1ccc(NC(=O)Cn2nnc(C(=O)NCc3cccs3)c2N)cc1	97% (inactive)
Cc1ccc(CCNC(=O)c2cc3c(=O)n(C)c4ccccc4c3n2C)cc1	80% (inactive)
CC1CCN(CC(=O)N2CCN(c3ccccc3)CC2)CC1	106% (inactive)
Cc1ccc(-c2cc3ncc(C(=O)c4cc(Cl)c(C)cc4O)cn3n2)cc1	91% (inactive)
Cc1ccc2oc(-c3ccc(C)c(NC(=O)C(C)(C)Oc4ccc(Cl)cc4)c3)nc2c1	43% (inactive)
COc1cccc(N2CCN(C(=O)CCCn3c(=O)[nH]c4ccc(Br)cc4c3=O)CC2)c1	53% (inactive)
CCOC(=O)C1CCCN(C(=O)c2cc3c(Cl)nc4ccccc4c3s2)C1 (configuration not stated)	41% (inactive)
COc1ccc(S(=O)(=O)N(C)Cc2nc(-c3cccc(C)c3)no2)cc1	74% (inactive)
Cc1ccc2c(c1)sc1nc(=O)n(-c3cccc(Cl)c3)c(=O)n12	70% (inactive)
CCC(=O)Oc1c(Sc2ccc(C)cc2)c(C)nn1-c1ccccc1	55% (inactive)
Cc1cccc(N2C(=O)C(CC(=O)Nc3cccc(F)c3)N(Cc3cccs3)C2=O)c1 (configuration not stated)	0% (active)
Cc1nn(C)c(C)c1NC(=O)CSc1nccc(-c2ccc(Cl)cc2)n1	100% (inactive)
Cc1ccc(Nc2c(-c3ccccc3O)nc3cc(C)ccn23)cc1	73% (inactive)
COc1ccc(-c2cc(C(F)(F)F)nc(NCc3ccc(F)cc3)n2)cc1	-5% (active)
CCC(C(=O)Nc1nnc2n1CCS2)c1ccccc1 (configuration not stated)	66% (inactive)
COc1ccc(-c2ccc(NS(=O)(=O)c3cccc(Cl)c3)cc2)nn1	82% (inactive)
COc1ccc(-c2nc3sc(CCNS(=O)(=O)c4ccccc4)c(C)n3n2)cc1	57% (inactive)

From PubChem BioAssay AID463173 (ICCB-Longwood Screening Facility, Harvard Medical School, 2010)
